Assay outcomes: PubChem, National Center for Advancing Translational Sciences (NCATS)
Methyltransferases: Primary Screen for Target Class Profiling of Small Molecule Inhibitors of Methyltransferases; hit rate 3.9% among 25,000; purified enzyme, MTase-Glo SAH luminescence; hits give low values; calls only at 40 µM; call rule not given here
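Each enzyme was reacted with SAM and its substrate, with compounds tested once at 40 uM; SAH formed was read by MTase-Glo luminescence.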
* = called active by the depositor. Only a selection was taken, and hits are over-represented in it overall. % is set by controls: 0 for no effect and ±100 for the full control effect.

For C=C[C@H]1[C@H](O[C@@H]2O[C@H](CO)[C@@H](O)[C@H](O)[C@H]2O)OC=C2C(=O)OCC[C@]21O the results were Methyltransferases inactive.
Cc1noc(CN2C[C@H](NC(=O)CNS(C)(=O)=O)[C@@H](C3CC3)C2)n1 was read as Methyltransferases inactive.
Screening CC1CC(C)CN(CCCN2C(=O)c3ccc(-c4ccco4)n3CC2(C)C(=O)NC2CCCC2)C1 (configuration not stated) returned Methyltransferases inactive.
`COC(=O)[C@@H]1Cc2ncn(C(C)C)c2CN1S(C)(=O)=O` gave Methyltransferases inactive.
Screening CC1(C)CCC2(C(=O)OC3OC(COC4OC(CO)C(O)C(O)C4O)C(O)C(O)C3O)CCC3(C)C(=CCC4C5(C)CCC(OC6OCC(O)C(O)C6O)C(C)(C)C5CCC43C)C2C1O (configuration not stated) returned Methyltransferases inactive.
CC1(C(=O)NC2CCCC2)Cn2c(ccc2-c2ccccc2)C(=O)N1CCCc1ccccc1 (configuration not stated) was read as Methyltransferases inactive.
Cc1c(C)n(Cc2ccc(-c3ccccc3C(=O)O)cc2)c2ccc(C(=O)N[C@@H](C)c3ccc([N+](=O)[O-])cc3)cc12 was read as Methyltransferases active.
CCC(C)C1NC(=O)C2CCCN2C(=O)C(CC(O)CO)OC(=O)CCNC(=O)C(C)N(C)C(=O)C(C(C)C)N(C)C1=O (configuration not stated) was read as Methyltransferases inactive.
CCn1c(=O)n(CC)c2cc(S(=O)(=O)N3CCN(c4ccc(F)cc4)CC3)ccc21 was read as Methyltransferases inactive.
`CCOc1ccc(CNC(=O)c2cc3n(n2)CC(C)(C(=O)NC2CCCC2)N(CC)C3=O)cc1OC` (configuration not stated) gave Methyltransferases inactive.
`Cc1ccc(CNC(=O)Cn2nc3n(Cc4ccccc4)c(=O)c4ccccc4n3c2=O)cc1` gave Methyltransferases inactive.
`CCC1C(=O)N(C)c2cnc(Nc3ccc(C(=O)NC4CCN(C)CC4)cc3OC)nc2N1C1CCCC1` (configuration not stated) gave Methyltransferases active.
`CC(=O)N1CCC(NCc2cccnc2Oc2ccccc2C)CC1` gave Methyltransferases inactive.
Screening COC(=O)C1=CO[C@@H](O[C@@H]2O[C@H](COC(=O)/C=C/c3cc(OC)c(O)c(OC)c3)[C@@H](O)[C@H](O)[C@H]2O)[C@@H]2C(CO)=CC[C@H]12 returned Methyltransferases active.
`CC1=CC(=O)CC(C)(C)C1/C=C/C(C)OC1OC(COC2OCC(O)C(O)C2O)C(O)C(O)C1O` (configuration not stated) gave Methyltransferases inactive.
For CCc1ccc(N2C(=O)c3cc4ccccc4n3CC2(C)C(=O)NCc2ccccc2OC)cc1 (configuration not stated) the results were Methyltransferases inactive.
Screening OC[C@H]1O[C@@H](Oc2cc(O)c3c(c2)O[C@@H](c2ccc(O)cc2)[C@H](O)C3)[C@H](O)[C@@H](O)[C@@H]1O returned Methyltransferases inactive.
For COC(=O)CC1OC(C)C2=C(O)c3c(O)cccc3C(=O)C23OC13 (configuration not stated) the results were Methyltransferases active.
For CCN1CCN(Cc2cc3ccc(C)cc3nc2-c2ccc(OC)c(OC)c2)CC1 the results were Methyltransferases inactive.
Screening COc1ccccc1CNC(=O)C1(C)Cn2c(cc3ccccc32)C(=O)N1Cc1ccccc1F (configuration not stated) returned Methyltransferases inactive.
`CC(C)Cn1c(=O)c2ccccc2n2c(SCC(=O)NCc3ccccc3)nnc12` gave Methyltransferases inactive.
Screening N=C(N)c1ccc(OCCCCCOc2ccc(C(=N)N)cc2)cc1 (tested in a mixture with another compound) returned Methyltransferases active.
For COc1ccccc1CNC(=O)C1(C)Cn2nc(-c3ccccc3)cc2C(=O)N1Cc1ccc(C)cc1 (configuration not stated) the results were Methyltransferases inactive.
For O=C1CCC2(CCN1)CCN(S(=O)(=O)c1cccnc1)CC2 the results were Methyltransferases inactive.
Screening CC1CCN(C(c2ccc(F)cc2)c2ccc(C(C)C(=O)O)cc2-c2ccc(C(F)(F)F)cc2)CC1 (configuration not stated) returned Methyltransferases active.
For COc1ccc(-c2n[nH]n3c2nc(=O)c2ccc(C(=O)NCc4ccc(C)cc4)cc23)cc1 the results were Methyltransferases inactive.
CC1(CO)CCCC2(C)C1C(OC(=O)c1ccccc1)CC1C(=O)OCC12O (configuration not stated) was read as Methyltransferases inactive.
For C=CC(=O)Nc1ccc2ncnc(Nc3cccc(Br)c3)c2c1 the results were Methyltransferases active.
For COC(=O)c1ncn2c1C(=O)N(C1CC1)C(C)(C(=O)NCc1ccc(C)cc1)C2 (configuration not stated) the results were Methyltransferases inactive.
For O=C(CCCc1nnc2n3nc(-c4ccccc4)nc3c3ccccc3n12)N1CCN(C2CCCCC2)CC1 the results were Methyltransferases inactive.
Screening COc1ccc(Sc2ccc(NC(=O)c3ccccc3Cl)cc2C#N)cc1 returned Methyltransferases inactive.
Screening O=C(NCc1ccc(F)cc1)C(=O)c1c[nH]c2ccccc12 returned Methyltransferases inactive.
